Active and inactive are the calls of the source. Rule for the calls: active = hit-call score of the fitted dose curve at least 0.9, where 1 is the maximum; inactive = score below 0.9.

Assay [1] is described as follows: ATG_CRE_CIS: Attagene CIS-FACTORIAL HepG2 Assay for human cAMP Responsive Element (CRE) binding protein 3 (AID 2282926). To be noted: HepG2 CRE cis-reporter, Attagene multiplexed mRNA; actives raise or lower the signal. In outline: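 HepG2 cells transiently transfected with a multiplexed reporter library (CRE-driven unit among them) were dosed for 24 h. Reporter mRNA was quantified by RT-PCR, fluorescent labelling, HpaI digestion and capillary electrophoresis, with bidirectional fitting against DMSO baseline.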

Assay [2] addresses CCAAT/enhancer-binding protein beta (Homo sapiens) (UniProt P17676). Kind of assay: ATG_C_EBP_CIS: Attagene CIS-FACTORIAL HepG2 Assay for human CCAAT/Enhancer Binding Protein (C/EBP) beta (AID 2282927). The conditions noted are these: HepG2 Attagene cis-factorial transcription factor reporter; actives raise or lower the signal. In outline: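 Endogenous transcription factor activity in human liver HepG2 cells is inferred from induction of a CEBPB-linked reporter mRNA. Exposure lasts 24 h; activity is fitted in both directions relative to DMSO.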

Assay [3] is described as follows: ATG_CMV_CIS: Attagene CIS-FACTORIAL HepG2 Assay for human CMV (Internal Marker) (AID 2282928).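 Note: endpoint acts as a background internal control marker rather than a target.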 To be noted: HepG2 CMV promoter reporter, transcription factor profiling; actives raise or lower the signal. The essentials:
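Cell system: HepG2, transiently transfected multiple reporter units under cis promoters. Exposure: 24 h. Detection: RT-PCR, FAM labeling, HpaI digestion, capillary electrophoresis. Analysis: bidirectional, DMSO baseline.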

Assay [4] is described as follows: ATG_DR4_LXR_CIS: Attagene CIS-FACTORIAL HepG2 Assay for human Liver X Receptor (LXR), DR4 submotif (AID 2282929). To be noted: HepG2 Attagene DR4 cis-reporter, mRNA transcription; actives raise or lower the signal. The essentials:
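Endogenous factor activity at a DR4 cis-element is read as reporter mRNA in transiently transfected HepG2 cells. Exposure lasts 24 h; transcripts are amplified, fluorescently labelled and sized by capillary electrophoresis, with DMSO as baseline.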

Assay [5] concerns the target Aryl hydrocarbon receptor (Homo sapiens) (UniProt P35869). Kind of assay: ATG_Ahr_CIS: Attagene CIS-FACTORIAL HepG2 Assay for human Aryl Hydrocarbon Receptor (Ahr) (AID 2282930). The conditions noted are these: HepG2 AhR cis-factorial reporter transcription; actives raise or lower the signal. In outline: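 Transient MRTU transfection of HepG2 → 24 h compound exposure → total RNA, oligo(dT) RT → PCR, 6-FAM extension, HpaI cut → CE fluorescence. DMSO = baseline; bidirectional curve fit.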

A short description of assay [6]: ATG_AP_1_CIS: Attagene CIS-FACTORIAL HepG2 Assay for human Activator Protein 1 (AP-1) (AID 2282931). The conditions noted are these: HepG2 Attagene cis-factorial AP-1 reporter mRNA; actives raise or lower the signal. The essentials:
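Fluorescence of labelled PCR fragments separated by capillary electrophoresis gives reporter mRNA levels. HepG2 with transfected cis-regulated reporter units, 24 h exposure; DMSO serves as baseline for bidirectional curve fits.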

A short description of assay [7]: ATG_AP_2_CIS: Attagene CIS-FACTORIAL HepG2 Assay for human Activator Protein 2 (AP-2) (AID 2282932). The conditions noted are these: HepG2 AP-2 cis-reporter, Attagene transcription factor profiling; actives raise or lower the signal. In outline:
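HepG2, transient MRTU transfection, cis-regulated reporters; 24 h compound exposure; RNA isolated, RT-PCR, 6-FAM labelling, HpaI digest, CE fluorescence. DMSO = negative control/baseline, bidirectional fit.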

A short description of assay [8]: ATG_BRE_CIS: Attagene CIS-FACTORIAL HepG2 Assay for human Bone Morphogenetic Protein (BMP) Response Element (BRE) (AID 2282933). The conditions noted are these: HepG2 BMP response element reporter, Attagene transcription factor profiling; actives raise or lower the signal. The essentials:
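Read-out: reporter mRNA induction quantified by RT-PCR and capillary electrophoresis after 24 h chemical exposure of transfected HepG2 cells. Endogenous factor activity on the BMP response element; gain or loss fitted against DMSO baseline.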

For assay [9], the target named is Retinoic acid receptor alpha (Homo sapiens) (UniProt P10276). Kind of assay: ATG_DR5_RAR_CIS: Attagene CIS-FACTORIAL HepG2 Assay for human Retinoic Acid Receptor Alpha (RARE), DR5 submotif (AID 2282934).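 For AC50: reporter responds to endogenous RAR alpha beta and gamma in HepG2 not RARA alone.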 To be noted: HepG2 Attagene cis-factorial RARE DR5 reporter, mRNA; actives raise or lower the signal. In outline:
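Transient MRTU transfection of HepG2; 24 h compound treatment; TriZol RNA, oligo(dT) RT, PCR, FAM labelling, capillary electrophoresis. Bidirectional fit vs DMSO. Endogenous TF activity at DR5 RARE.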

Chain of Retinoic acid receptor alpha (Homo sapiens) (P10276 whole entry, looked up): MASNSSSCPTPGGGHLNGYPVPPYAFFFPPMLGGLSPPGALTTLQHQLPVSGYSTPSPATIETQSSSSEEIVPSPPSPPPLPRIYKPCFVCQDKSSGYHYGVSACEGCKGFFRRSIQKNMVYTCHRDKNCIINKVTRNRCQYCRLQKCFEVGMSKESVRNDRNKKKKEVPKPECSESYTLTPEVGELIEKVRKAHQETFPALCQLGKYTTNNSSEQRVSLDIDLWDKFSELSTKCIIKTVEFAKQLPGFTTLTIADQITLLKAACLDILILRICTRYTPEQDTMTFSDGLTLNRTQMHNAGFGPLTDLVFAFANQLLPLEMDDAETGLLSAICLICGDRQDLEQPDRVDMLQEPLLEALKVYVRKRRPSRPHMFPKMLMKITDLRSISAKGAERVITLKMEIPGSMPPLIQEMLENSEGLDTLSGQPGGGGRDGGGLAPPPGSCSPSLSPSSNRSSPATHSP
Chain of CCAAT/enhancer-binding protein beta (Homo sapiens) (P17676 whole entry, looked up): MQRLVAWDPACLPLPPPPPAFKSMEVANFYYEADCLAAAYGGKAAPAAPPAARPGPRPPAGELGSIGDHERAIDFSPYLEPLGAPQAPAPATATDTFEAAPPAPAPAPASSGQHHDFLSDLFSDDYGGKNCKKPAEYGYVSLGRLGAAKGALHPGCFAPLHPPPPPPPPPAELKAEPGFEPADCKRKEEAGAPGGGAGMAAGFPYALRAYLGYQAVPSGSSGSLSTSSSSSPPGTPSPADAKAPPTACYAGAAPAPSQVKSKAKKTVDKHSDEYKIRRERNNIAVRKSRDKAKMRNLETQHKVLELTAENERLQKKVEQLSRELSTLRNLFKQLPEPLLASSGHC
Chain of Aryl hydrocarbon receptor (Homo sapiens) (P35869 whole entry, looked up): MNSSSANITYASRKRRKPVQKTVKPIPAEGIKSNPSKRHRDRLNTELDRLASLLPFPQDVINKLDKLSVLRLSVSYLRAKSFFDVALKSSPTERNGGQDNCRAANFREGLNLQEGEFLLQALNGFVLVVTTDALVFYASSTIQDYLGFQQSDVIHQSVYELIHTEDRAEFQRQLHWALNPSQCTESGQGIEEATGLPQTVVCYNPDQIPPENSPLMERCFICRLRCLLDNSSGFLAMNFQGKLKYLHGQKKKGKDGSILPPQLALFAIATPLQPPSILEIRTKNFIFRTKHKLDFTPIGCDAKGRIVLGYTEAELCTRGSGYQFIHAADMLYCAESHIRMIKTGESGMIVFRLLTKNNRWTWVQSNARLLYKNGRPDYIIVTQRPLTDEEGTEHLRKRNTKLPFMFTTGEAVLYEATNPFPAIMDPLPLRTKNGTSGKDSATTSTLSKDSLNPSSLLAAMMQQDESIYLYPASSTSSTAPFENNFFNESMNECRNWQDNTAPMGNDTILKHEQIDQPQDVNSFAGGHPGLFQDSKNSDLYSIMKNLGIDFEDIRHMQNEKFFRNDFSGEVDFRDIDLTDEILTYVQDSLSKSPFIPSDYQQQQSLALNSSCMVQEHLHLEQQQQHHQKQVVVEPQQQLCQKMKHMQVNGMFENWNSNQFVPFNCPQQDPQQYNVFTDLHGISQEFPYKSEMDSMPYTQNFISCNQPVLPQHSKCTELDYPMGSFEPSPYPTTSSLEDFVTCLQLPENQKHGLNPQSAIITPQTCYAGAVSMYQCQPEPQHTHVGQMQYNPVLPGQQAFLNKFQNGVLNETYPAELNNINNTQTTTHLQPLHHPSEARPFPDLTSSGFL

`O=S1(=O)CC=CC1`: the result in assay [1], in [2], in [3], in assay [4], in assay [5] and in [6] was inactive. In addition, the result in assay [7], in assay [8] and in assay [9] was inactive.
Turning to `CC(=O)Oc1c(C)c(C)c2c(c1C)CC[C@@](C)(CCC[C@H](C)CCC[C@H](C)CCCC(C)C)O2`, the result in assay [1], in [2], in assay [3], in [4], in [5] and in assay [6] was inactive. Also, the compound was called inactive in assay [7], in assay [8] and in assay [9].
On to `C/C=C(\C)C(=O)OC/C=C(\C)CCC=C(C)C`, for which the compound was called inactive in assay [1], in assay [2], in assay [3], in assay [4], in [5] and in assay [6]. The call in assay [7], in [8] and in assay [9] was inactive.
With `N#CCCCC(C#N)CCC#N` (stereo unspecified), the outcome in assay [1], in assay [2], in [3], in [4], in assay [5] and in [6] was inactive. Moreover, the compound was called inactive in assay [7], in assay [8] and in assay [9].
On to `O=C(O)c1cc2ccccc2cc1O`, for which the call in [1], in assay [2], in [3], in assay [4], in [6] and in [7] was inactive. For the same compound, the result in assay [8] and in assay [9] was inactive. The AC50 (commonly the concentration at which the activity in the assay is half-maximal) in assay [5] is 4.5 µM (active).
On to `[Cu+]`, for which the compound was called inactive in assay [1], in [2], in assay [3], in assay [4], in assay [6] and in assay [7]. Besides, the compound was called inactive in assay [8] and in assay [9]. Further, in [5], the AC50 was 15 µM (active).
With `CCOC(=O)CCCCCCCCC(=O)OCC`, the result in assay [1], in assay [2], in assay [3], in [4], in assay [5] and in assay [6] was inactive. Also, the compound was classed as inactive in [7], in assay [8] and in assay [9].
Regarding `NC(=O)NC(N)=O`, the result in [1], in assay [2], in assay [3], in [4], in assay [5] and in assay [6] was inactive. Besides, the call in assay [7], in [8] and in assay [9] was inactive.
For `Cc1cc(O)c2c(c1)C(=O)c1cc(O)cc(O)c1C2=O`, the AC50 in assay [1] was 8.7 µM (active); in [2], 12.5 µM (active); in assay [4], 44.8 µM (active); in [5] it was 25.3 µM (active); in assay [8], 9.2 µM (active); in assay [9] it was 17.6 µM (active). In addition, the compound was classed as inactive in [3], in [6] and in assay [7].
In the case of `CC(=O)OC(C)(C)C1CC=C(C)CC1` (stereo unspecified), the outcome in assay [1], in assay [2], in assay [3], in assay [4], in assay [6] and in [7] was inactive. For the same compound, the outcome in assay [8] and in assay [9] was inactive. Further, the AC50 in assay [5] is 8.48 µM (active).
As for `[O-]/[N+](=N\O)c1ccccc1`, the compound was called inactive in assay [1], in assay [2], in assay [3], in [4], in assay [6] and in assay [7]. In addition, the outcome in assay [8] and in assay [9] was inactive. Moreover, the AC50 in assay [5] is 4.26 µM (active).
In the case of `O=S(=O)(O)CCCN1CCOCC1`, the compound was classed as inactive in [1], in assay [2], in assay [3], in assay [4], in assay [5] and in assay [6]. The compound was called inactive in [7], in assay [8] and in assay [9].
Consider `O=C(O)c1cccc(Cl)n1`, for which the call in assay [1], in [2], in assay [3], in assay [4], in assay [5] and in assay [6] was inactive. Moreover, the result in assay [7], in assay [8] and in [9] was inactive.
In the case of `Nc1cc([N+](=O)[O-])ccc1C(=O)O`, the compound was called inactive in assay [1], in assay [2], in [3], in [4], in assay [6] and in [7]. Moreover, the compound was called inactive in assay [8] and in [9]. The AC50 in assay [5] is 20.3 µM (active).
Consider `CC(C)C(=O)c1ccccc1`, for which the compound was classed as inactive in assay [1], in assay [2], in assay [3], in assay [4], in assay [5] and in assay [6]. For the same compound, the compound was called inactive in assay [7], in assay [8] and in [9].
Regarding `CCC(C)C1CCCCC1=O` (stereo unspecified), the outcome in [1], in assay [2], in assay [3], in assay [4], in assay [5] and in assay [6] was inactive. For the same compound, the compound was classed as inactive in assay [7], in [8] and in [9].
Turning to `CCCCOC(=O)C(C)OC(=O)CCC` (stereo unspecified), the compound was called inactive in [1], in [2], in assay [3], in [4], in [5] and in assay [6]. The compound was called inactive in assay [7], in assay [8] and in assay [9].
For `O=Cc1ccccc1O`, the outcome in assay [1], in [2], in assay [3], in [4], in assay [6] and in assay [7] was inactive. For the same compound, the call in [8] and in assay [9] was inactive. Besides, in assay [5], the AC50 was 48.5 µM (active).
Take `O=C(O)C1=NN(c2ccc(S(=O)(=O)O)cc2)C(=O)C1`: the call in assay [1], in assay [2], in assay [3], in assay [4], in [5] and in [6] was inactive. The outcome in assay [7], in [8] and in assay [9] was inactive.
Take `CCCCCCCCCO`: the compound was called inactive in [1], in assay [2], in assay [3], in [4], in [5] and in assay [6]. In addition, the result in assay [7], in assay [8] and in [9] was inactive.
Take `O=C(O)c1ccc(C(=O)O)c(C(=O)O)c1`: the result in [1], in [2], in assay [3], in assay [4], in [5] and in assay [6] was inactive. Moreover, the call in [7], in assay [8] and in assay [9] was inactive.
Regarding `O=C(O)CS`, the compound was called inactive in assay [1], in assay [2], in [3], in assay [4], in assay [5] and in assay [6]. Further, the outcome in assay [7], in assay [8] and in assay [9] was inactive.
Consider `NNC(=O)OCc1ccccc1`, for which the compound was classed as inactive in assay [1], in assay [2], in assay [3], in [4], in [5] and in [6]. Also, the call in [7], in assay [8] and in assay [9] was inactive.
Turning to `CCCc1ccc(O)cc1`, the outcome in assay [1], in assay [2], in assay [3], in [6], in [7] and in [8] was inactive. For the same compound, the compound was called inactive in assay [9]. Also, in assay [4], the AC50 is 70.5 µM (active).
Turning to `CCOC(=O)CC1(C)OCC(C)O1` (stereo unspecified), the result in [1], in [2], in assay [3], in [4], in assay [5] and in assay [7] was inactive. Also, the compound was called inactive in [8] and in assay [9].
Consider `CC(=O)Nc1cc(S(=O)(=O)O)cc2cc(S(=O)(=O)O)c(N=Nc3ccccc3)c(O)c12`, for which the result in assay [1], in assay [2], in assay [3], in [4], in assay [6] and in assay [7] was inactive. The compound was classed as inactive in assay [8] and in [9].
`CC(C)(C)c1cccc(O)c1`: the compound was classed as inactive in assay [1], in [2], in assay [3], in assay [4], in [5] and in assay [7]. Further, the compound was called inactive in [8] and in assay [9].
Turning to `CCCCCCCCCOS(=O)(=O)O`, the outcome in [1], in assay [2], in assay [3], in [5], in assay [7] and in assay [8] was inactive. The AC50 in assay [4] is 78.7 µM (active).

These data come from PubChem BioAssay (EPA / NIEHS).
